PubChem BioAssay (NCI)
The panel holds about 83,000 compounds, 20% with a hit somewhere; the sample as a whole holds those more often.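 For each line, cells grew in 96-well plates with the test compound present at a single concentration for 48 hours.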 Calls of active or inactive are those of the source. The calls were made as follows: active = growth percent below 10; inactive = the rest.

Tested on: NCI-H322M lung
Assay: NCI-60 one-dose screen, 48 h (100 = growth as untreated, 0 = no growth, -100 = all killed)
Conditions: 10 µM unless noted

Structure (SMILES) | growth
C/C(=N\N=C1/C(=O)Nc2ccc(Cl)cc21)c1ccc2c(c1)Nc1ccccc1S2 | 28.3% (inactive)
CCCSc1nc(NCCc2c[nH]c3ccccc23)c(C#N)c(-c2ccc(F)cc2)n1 | 82.9% (inactive)
COc1cc(C2CC(c3cc(OC)c(OC)c(OC)c3)=NN2C(C)=O)ccc1OCc1ccccc1 (centres undefined) | 59.8% (inactive)
Cc1cc2c(cc1Cl)C(=O)/C(=C/c1ccccc1)O2 | 73.5% (inactive)
COc1ccc2[nH]cc(-c3nc(N)nnc3-c3cn(C)c4ncccc34)c2c1 | 69.6% (inactive)
Cc1ccc(C(=O)CSc2nc3ccc(F)cc3c(=O)n2-c2ccc(Cl)cc2)cc1 | 64.8% (inactive)
CCCCSc1nc(NCCc2c[nH]c3ccccc23)c(C#N)c(-c2ccccc2)n1 | 83.8% (inactive)
Cn1cc(-c2nc(N)nnc2-c2c[nH]c3ccc(Br)cc23)c2cccnc21 | 63.3% (inactive)
CN(C)CCOc1ccc(C(=O)C2[C@H](c3ccc(Cl)cc3)[C@@H](c3ccccc3)NC23C(=O)Nc2ccc(Br)cc23)cc1 (some centres undefined) | 53.7% (inactive)
CN1CCN(/C(=N\c2sc(-c3ccccc3)nc2-c2ccccc2)c2ccccc2)CC1 | 82.8% (inactive)
CCCSc1nc(NCCc2c[nH]c3ccccc23)c(C#N)c(-c2ccccc2)n1 | 93.5% (inactive)
CCN(CC)c1ccnc(CNCCSC(c2ccccc2)(c2ccccc2)c2ccc(OC)cc2)c1 | 21.8% (inactive)
COc1cc2oc(-c3cccc(C(=O)Nc4cccc([N+](=O)[O-])c4)c3)cc(=O)c2c(OC)c1OC | 40.2% (inactive)
O=C(COc1ccc(NC(=O)Nc2ccc(Cl)c(Cl)c2)cc1)N=Nc1c(O)[nH]c2ccc([N+](=O)[O-])cc12 | 85.3% (inactive)
COc1cc(-c2nc3cc(Cl)c(Cl)cc3[nH]2)ccc1OCc1nnc(-c2cccs2)o1 | 75.3% (inactive)
CCCCCCCCc1ccc(C(=O)Nc2ccc(C)cc2C(=O)O)cc1C | 99.3% (inactive)
CCOP(=O)(OCCCl)c1nc(-c2ccc(C)cc2)oc1NCc1ccccc1 (centres undefined) | 84.6% (inactive)

Structure (SMILES) | growth
NS(=O)(=O)c1ccc(N=Nc2c(O)n(CC(=O)Nc3ccccc3)c3ccccc23)cc1 | 52% (inactive)
CC1(C)CC[C@]2(C(=O)Nc3ccccc3)CC[C@]3(C)C(=CCC4[C@@]5(C)C[C@@H](O)[C@H](O)[C@@](C)(CO)C5CC[C@]43C)C2C1 (some centres undefined) | 89.7% (inactive)
COc1ccccc1C(=O)NN1C(=O)/C(=C/C2=Cc3ccccc3OC2)SC1=S | 99.4% (inactive)
COc1ccc(NC(=O)[C@H](CO)NC(=O)OC(C)(C)C)cc1C(=O)Nc1cccc(C2CC(=O)c3c(cc(OC)c(OC)c3OC)O2)c1 (some centres undefined) | 81.1% (inactive)
COc1ccc(C2(SCCNCc3cc(N(C)C)ccn3)c3ccccc3C=Cc3ccccc32)cc1 | 35.1% (inactive)
COc1ccc2[nH]c(O)c(N=NC(=O)COc3ccc(NC(=O)Nc4ccccc4)cc3)c2c1 | 37.2% (inactive)
COc1cc(/C=C/C(=O)c2ccc(C)cc2)ccc1Oc1nc(Nc2ccc(F)cc2)nc(N(C)C)n1 | 74.1% (inactive)
CCN(CC)CCOc1ccc(Nc2ncc3cc(-c4ccc(O)c(C#N)c4)c(=O)n(C)c3n2)cc1 | 96.9% (inactive)
CC(/C=C1\SC(=S)N(CCCC(=O)NC(CC(C)C)C(=O)O)C1=O)=C\c1ccccc1 (centres undefined) | 92.8% (inactive)
COc1cc2c(c(OC)c1OC)C(=O)CC(c1cccc(NC(=O)c3cc(N)ccc3Cl)c1)O2 (centres undefined) | 89% (inactive)
CC(=O)OC[C@@]1(C)C2CC[C@]3(C)C(CC=C4C5CC(C)(C)CC[C@]5(C(=O)Nc5cccc(C)c5)CC[C@]43C)[C@@]2(C)C[C@@H](OC(C)=O)[C@@H]1OC(C)=O (some centres undefined) | 65.9% (inactive)
CCCCc1c(Nn2cnnn2)no[n+]1[O-] | 66.7% (inactive)
CC(C)Sc1nc(NCCc2c[nH]c3ccccc23)c(C#N)c(-c2ccc(F)cc2)n1 | 85.2% (inactive)
C=C1CCC2C3(C)COC(c4ccc(F)cc4)OC3CCC2(C)C1CC(O)C1=CCOC1=O (centres undefined) | 82.1% (inactive)
NS(=O)(=O)c1ccc(N=Nc2c(O)n(CC(=O)Nc3ccccc3Cl)c3ccccc23)cc1 | 29.2% (inactive)
Cc1ccccc1[C@H]1C(C(=O)c2ccc(Cl)cc2)C2(N[C@@H]1c1ccccc1)C(=O)Nc1ccc(Cl)cc12 (some centres undefined) | 22.1% (inactive)
CCCCCCCCc1ccc(S(=O)(=O)Nc2ccc(CC)cc2C(=O)O)cc1 | 95.2% (inactive)
